# According to ChEMBL document CHEMBL3988442, “University of Dundee, Small-Polar-MMV Screening Library” (2021):
# The campaign covered roughly 48,000 compounds. About 13,000 (27%) showed an effect of 50% or more. This is one part of the list.
# Tested on: Wolbachia pipientis
# Test: Anti-Wolbachia Cell-Based Screen
# Type: functional
# Design: scale not given: in the data most compounds retested in dose-response had high values
# Conditions: 5 µM
row,Compound,Percent Effect [%]
1,Cc1ncsc1CN1C[C@@H](OCC(=O)N(C)C)[C@H]2OCCC[C@H]21.O=C(O)C(F)(F)F,-4.628
2,Nc1nc(CNc2ncnc3c2CCN(Cc2ccoc2)CC3)cs1,-10.72
3,Cc1nc(CN(C)C2CCN(CC(=O)N3CCOCC3)C2)no1 (stereo not given),-5.301
4,O=C(c1cscn1)N1CCn2cnc(COCC3CC3)c2C1,-4.402
5,O=C(NCC[S+]([O-])c1ccccc1)c1ccc2[nH]c(=O)[nH]c2c1 (stereo not given),103.1
6,CN(C)c1ncnc2c1CCN(c1ccccc1)CC2,9.479
7,CC(N(C)Cc1nc2c(cnn2C)c(=O)[nH]1)C(C)(C)C (stereo not given),1.899
8,COC(=O)c1cccc(C(=O)N(C)Cc2ccsc2)c1,77.93
9,CC(C)CN1C(=O)CC[C@H]2CN(C(=O)c3ncc[nH]3)CC[C@H]21,5.326
10,O=C(NC1CC1)C1CCCN(c2cccc(C(F)(F)F)n2)C1 (stereo not given),-13
11,COc1cccn(CC(=O)N(C)CCOc2cc(C)cc(C)c2)c1=O,-7.697
12,COCCOCC(=O)NC(C#N)c1cc(Cl)cc(Cl)c1 (stereo not given),-3.504
13,CC(=O)Nc1nc(CN2CCCCC2Cn2cncn2)cs1 (stereo not given),101
14,NC(=O)NCC1CCCCN1C(=O)c1ccc(Cl)s1 (stereo not given),6.082
15,O=C(Nc1cccnc1)NC1CCN(c2ccccc2OC(F)F)C1 (stereo not given),-19.82
16,CN(c1nc(CSc2nnc(Cn3cncn3)o2)cs1)C1CC1,-4.174
17,CCN(CC)C(=O)c1cc(C2(C)CCN(C(C)=O)CC2)nc(C)n1,112.9
18,CS(=O)(=O)N1C[C@@H]2OCC(=O)N(CC3CC3)[C@@H]2C1,-6.528
19,Cc1ccc(-c2cc(N)c(=O)n(C(C)C(=O)NC(C)C)n2)o1 (stereo not given),115.3
20,Cc1nn(C)c(C)c1C1CCCN1C(=O)CCc1ccco1 (stereo not given),103
21,c1cncc(NCCNC2CCSCC2)c1,-10.95
22,Cc1cccnc1NC(=O)C(C)Cn1nc(C(F)(F)F)cc1C (stereo not given),5.887
23,CCS(=O)(=O)N(C)C1CCN(C(=O)c2cccc(Cl)c2)CC1,-7.301

row,Compound,Percent Effect [%]
1,CC(C)OCc1ncn2c1CN(Cc1nccs1)CCC2.O=C(O)C(F)(F)F,19.89
2,CC(C)n1cc(CN2CCCN(C(=O)C(C)n3cncn3)CC2)cn1 (stereo not given),115.2
3,Cc1cccc(CNc2n[nH]c(C)n2)c1,94.75
4,Cn1cnc2c1C(COCc1ccccc1)N(Cc1cccnc1)CC2.O=C(O)C(F)(F)F.O=C(O)C(F)(F)F.O=C(O)C(F)(F)F (stereo not given),3.52
5,O=C(CN1CCCC1Cn1cncn1)Nc1cccnc1 (stereo not given),-2.58
6,NC(=O)N1C[C@@H]2CN(C(=O)c3ccco3)C[C@@H]2C1,-28.89
7,CS(=O)(=O)c1cccc(S(=O)(=O)NC(=O)CC2CCCC2)c1,-23.12
8,CCC(CC)(CC(=O)OC)NC(=O)Nc1nnc(-c2ccccn2)s1,-2.114
9,O=C1NCCN1C1CCN(Cc2coc(-c3ccc(F)cc3)n2)CC1,91.35
10,Fc1ccc(CN2CCCC2c2cncc(-n3ccnc3)n2)cc1 (stereo not given),-7.107
11,COc1ccccc1CN(C)C(=O)CN1C(=O)OC[C@@H]1c1ccccc1,-5.71
12,CC1CN(C)CCN1C(=O)c1cnc2c(cnn2C2CCCC2)c1 (stereo not given),101.7
13,Cc1ccccc1C(NC(=O)CNC(=O)c1ccoc1C)C(C)C (stereo not given),-4.038
14,CNC(=O)[C@@]12CCO[C@@H]1CCN(S(=O)(=O)c1ccccc1)C2,-56.29
15,COc1ccc(Oc2ncccc2NC(=O)N2CCOC(C)C2)cc1 (stereo not given),2.088
16,CN1CCN(Cc2cccnc2)C2(CCN(c3ncc(F)cn3)C2)C1=O.O=C(O)C(F)(F)F.O=C(O)C(F)(F)F (stereo not given),-9.065
17,CCNc1cc2c(nn1)CCN(C(=O)CCc1c(C)noc1C)C2,85.75
18,Cn1nccc1CNC(=O)CCn1nc(C(F)(F)F)cc1C1CC1,108.8
19,NC(=O)CCOc1ccc(NC(=O)c2ccccc2OC(F)F)cc1,5.121
20,CNC(=O)NC(=O)CN1CCC(c2c[nH]c3ccc(OC)cc23)CC1,-6.098
21,CC(C)CCN1CCNC(=O)C1CC(=O)N1CCc2sccc2C1 (stereo not given),-6.453
22,Cn1nnnc1SCCNC(=O)c1c[nH]nc1C1CCCCC1,-16.51
23,COc1ccccc1CC1CCCN(C(=O)c2nccnc2N)C1 (stereo not given),7.342

row,Compound,Percent Effect [%]
1,CCc1nc(CN(C)CC2CCN(CCO)CC2)no1,-13.45
2,Cc1ccc(N2CCCC(NCC(=O)NC3CCOCC3)C2)nn1 (stereo not given),0.2085
3,CC(=O)N1CCN([C@@H]2CN(C(=O)c3ccccc3)C[C@H]2O)CC1,163.7
4,Cc1ccc(C)c2c(O)cc(CNCCNC(=O)C(C)C)nc12,-21.09
5,COC[C@H]1CCCN1c1nccc(-c2cnn(-c3ccccc3C)c2)n1,94.7
6,CC(C)NC(=O)N1CCCCC1c1nnc2n1CCNC2 (stereo not given),134
7,CCN(CC)S(=O)(=O)N1CCC(c2c(C(N)=O)sc3ccccc23)C1 (stereo not given),158.5
8,CCc1nc2n(n1)CCCC2NC(=O)Nc1ccc(SC)c(F)c1 (stereo not given),-17.88
9,Cc1ccc(CN2CCCC23Cc2ccccc2CNC3=O)cc1 (stereo not given),128.7
10,O=C1NC2(Nc3ncccc31)C(=O)Nc1c2ccc(Cl)c1F (stereo not given),-11.72
11,Cl.Cn1ccnc1CNC(=O)c1ccnc(C2CCNCC2)c1,112.8
12,CSCCC(CO)NC(=O)c1ccc2[nH]/c(=N\S(C)(=O)=O)sc2c1 (stereo not given),102
13,CCC(C)(C)N(C)CCOc1cccc(S(C)(=O)=O)c1,103.5
14,COCCn1ccnc1C1CCCN(C(=O)c2cc(F)cc(F)c2)C1 (stereo not given),83.8
15,Cc1cccc(CN2CCC3(CCCN(C(=O)N(C)C)C3)C2=O)n1.O=C(O)C(F)(F)F (stereo not given),-4.614
16,CC(C)CCc1nc(CNCC2CN(C)CCO2)cs1 (stereo not given),94.45
17,O=C(CN1CSCC1=O)NCC1CCN(c2ccccc2)C1 (stereo not given),-5.821
18,Cc1ncsc1CN1C[C@@H]2COC[C@]2(C(=O)NCc2ccccn2)C1.O=C(O)C(F)(F)F.O=C(O)C(F)(F)F,-14.61
19,COc1cc(N2CCCn3cnc(COCCO)c3C2)ncn1,-11.76
20,c1cc(-c2ccc3c(c2)C2(CCNCC2)CC3)ccn1,-17.91
21,O=C(NCCC(O)c1ccoc1)Nc1cccs1 (stereo not given),118.3
22,CSCCC(NC(N)=O)C(=O)N1CCC(Cc2ccccc2)CC1 (stereo not given),-1.467
23,CCC(=O)N1CCCCC1c1nc(O)c2c(n1)CN(C(=O)C1CC1)CC2 (stereo not given),109.8

row,Compound,Percent Effect [%]
1,CC(=O)N[C@@H](C)C(=O)NCc1cccnc1Oc1ccccc1F,-9.866
2,O=C(Nc1ccccc1)C1CN(CC2CCOCC2)CC12CCOCC2.O=C(O)C(F)(F)F (stereo not given),-3.242
3,CC(=O)N1CCC2(CC1)CN(C(=O)c1cccc3[nH]ccc13)C2,7.707
4,Cn1cnc2c1CCN(C(C(=O)N1CCCCC1)c1ccccc1)C2 (stereo not given),18.33
5,Cc1ccccc1CN1CCC(NCC2CNc3ccnn3C2)CC1 (stereo not given),8.316
6,O=C(c1ccccc1)N1CCO[C@@H]2CN(Cc3ccc[nH]3)C[C@@H]2C1,106.1
7,CCOC(C)c1nc(Cn2cc(C(=O)NC)ccc2=O)cs1 (stereo not given),-7.956
8,c1ccc(-c2nnc(CN3C[C@@H]4CC[C@H](C3)N(CC3CCC3)C4)o2)cc1,0.05664
9,Cc1n[nH]c(C(=O)NCc2ccnc(OCC(F)(F)F)c2)c1Br,-11.41
10,Cc1ccsc1-c1nccn1CCN(C)S(C)(=O)=O,-5.374
11,CCC(CC)NC(=O)CN1CCN(C(=O)N(C)C)CC1,29.72
12,Cc1ccc(Cn2ccc(NS(C)(=O)=O)n2)cc1,-11.54
13,CN1CCOC(CNCc2cccc(OCC(F)(F)F)c2)C1 (stereo not given),-1.081
14,CC(=O)N1CCN(C(=O)Nc2ccccc2)CC2(CC(=O)N(C)C2)C1 (stereo not given),-20.73
15,CNc1nc2c(c(C(=O)N3CCCC3)n1)CN(C(=O)C1CCCC1)CC2,99.86
16,CNC(=O)c1cccc(CN2CCC(N(C)Cc3nnc(C)o3)C2)c1 (stereo not given),0.9226
17,Cc1ccc(CNC(=O)CN2C=Nc3ccccc3S2(=O)=O)s1,1.242
18,CCOc1cccc(C(C)NCc2ccc(OC)c(OC)c2OC)c1 (stereo not given),2.292
19,COc1ncccc1NC(=O)NC1CCOc2ccccc21 (stereo not given),7.033
20,CNC(=O)CC1CCN(Cc2nc(-c3cccc(Cl)c3)oc2C)CC1,-0.6077
21,Cc1ccoc1C(=O)NC(CC(C)C)C(=O)N1CCC(CO)CC1 (stereo not given),-14.58
